# Screens deposited in PubChem by National Center for Advancing Translational Sciences (NCATS).
# Shown are actives, neighbours in structure and some others; about 2.7% of the full set was active somewhere.
# KDM5B inhibitor: inhibitors of human KDM5B histone demethylase; Q9UGL1; KDM5B demethylase, FDH-coupled NADH fluorescence (FDH is formaldehyde dehydrogenase); Potency, µM (series often up to 57.7 µM), hits mostly inhibitors; actives 2.6% (n = 220,000); AID 1347165; further: potency means the concentration at half of the fitted maximal effect; 0% is about no effect; nearly all actives have a fitted effect of over 70% in size
#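 Coupled FDH/NAD⁺ fluorescence readout. KDM5BΔAP 200 nM final; compound titration, 10 min RT preincubation; substrate mix 12.5 µM H3K4me3, 25 µM 2-OG, 50 µM Fe(II), 100 µM ascorbate, 0.25 mM NAD⁺, 0.25 U/mL FDH; ΔRFU over 30 min.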
# IP6K1 inh: inhibitors of human IP6K1. Q92551. IP6K1 kinase, ADP-Glo luminescence, 2 h; hits give low values. activity change, % (series mostly up to about 58 µM). actives 0.81% (n = 140,000); in the data active means activity change below about -25%; further: on the % scale 0 is the no-effect control and ±100 the full control effect
# Target sequence (Q92551 whole entry, looked up): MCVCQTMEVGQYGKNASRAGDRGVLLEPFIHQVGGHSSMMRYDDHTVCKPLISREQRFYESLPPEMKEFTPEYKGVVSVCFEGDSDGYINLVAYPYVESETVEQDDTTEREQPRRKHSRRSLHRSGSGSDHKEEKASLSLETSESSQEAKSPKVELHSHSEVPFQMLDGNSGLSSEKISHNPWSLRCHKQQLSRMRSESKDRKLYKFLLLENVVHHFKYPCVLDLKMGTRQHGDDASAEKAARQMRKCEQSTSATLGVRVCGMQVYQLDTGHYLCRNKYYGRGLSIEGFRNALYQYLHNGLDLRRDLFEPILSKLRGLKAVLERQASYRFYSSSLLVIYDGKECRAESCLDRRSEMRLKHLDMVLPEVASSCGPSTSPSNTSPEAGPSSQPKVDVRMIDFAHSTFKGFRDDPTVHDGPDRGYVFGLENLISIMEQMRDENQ
#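 ADP-Glo luminescence measures ADP made by human IP6K1 during a 2 h RT reaction with ATP/IP6 (mix at 1.3 mM/130 uM); top library doses 57.5 and 19.1 uM final.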
# IP6K1 inh cnf: confirmation of human IP6K1 inhibitors | shares compounds with IP6K1 inh | recombinant IP6K1 kinase, ADP-Glo luminescence, 2 h | Potency, µM (highest dose often 49 µM), without a hit: at the top dose activity change, negative = inhibition, hits mostly inhibitors | actives 13% (n = 1,200) | AID 1645852; further: potency means the concentration at half of the fitted maximal effect; on the % scale 0 is the no-effect control and ±100 the full control effect; nearly all actives have a fitted effect of over 65% in size
# An asterisk follows results filed as active; i = inactive; ? = inconclusive; · = not tested or not shown; [ ] = dose if it differs, or a comment. Unless noted, the call rests on the fitted dose curve; in most records, active means well fitted inhibition curve with a large enough effect; inconclusive means small, poorly fitted or top-dose-only effect; inactive means no such curve, though single readings can be large or run the other way.
SMILES,KDM5B inhibitor,IP6K1 inh,IP6K1 inh cnf
CCCCCCOc1ccc(C(=O)OCC(=O)c2ccc(Cl)cc2)cc1,i,·,·
O=C(Cc1c(Cl)cccc1Cl)NCc1coc(-c2cccs2)n1,i,·,·
O=C(NCc1ccccc1Cl)c1ccc2nnc(Cc3ccco3)n2c1,·,-21,·
Cc1noc(-c2ccn3c(CNC(=O)c4ccc(F)cc4Cl)nnc3c2)n1,i,3,·
CCC[C@H](NC(=O)C(C#N)=Cc1cccc(Br)n1)c1ccccc1,·,·,?
O=C1CCN(Cc2ccncc2)CCCC(C(=O)Nc2ccccc2CCc2ccncc2)CCN1 (stereo unspecified),?,-2,·
O=C(NCCc1ccc(Cl)cc1)c1ccc2nnc(C3CCCC3)n2c1,·,-6,·
COc1ccccc1NC(=O)c1c(NC(=O)c2ccccc2Cl)sc2c1CCC2,i,-31*,12%
COc1ccc(Cn2c(=O)c3ccnn3c3ccc(C(=O)O)cc32)cc1,i,6,·
CCCC1N=C2c3ccccc3N=C(SCC(=O)Nc3cc(OC)cc(OC)c3)N2C1=O (stereo unspecified),i,·,·
CCc1ncncc1C(=O)O,i,·,·
O=C1N(Cc2ccc(F)cc2)C[C@H]2CN(Cc3ccccn3)CCN12,?,-32*,?
Cc1ccc(NC(=O)N2CC(C)Oc3ccc(Cl)cc32)c(C)c1 (stereo unspecified),i,·,·
CCc1ccc(CNC(=O)C2CCCN(S(=O)(=O)c3ccc4c(ccn4C)c3)C2)cc1 (stereo unspecified),i,-26*,-4%
Cc1ccc(-c2ccc3nnc(CNC(=O)Cc4ccc(Cl)cc4)n3n2)cc1,?,-16,·
Cc1ccc(-c2ncc(C(=O)N(C)Cc3nc(CC(C)C)no3)c(=O)[nH]2)cc1,i,-12,·
COCC(=O)Oc1ccc2oc3ccccc3c2c1,i,·,·
O=C1c2ccccc2S(=O)(=O)N1Cc1nc(-c2ccc(Cl)c(Cl)c2)cs1,i,·,·
CCN(c1ccccc1)c1nnc(NC(=O)Nc2cccc(Cl)c2C)s1,i,-102*,-22%
O=c1[nH]c2cc3c(cc2c(=O)n1CCc1nc(-c2ccc(C(F)(F)F)cc2)no1)OCO3,i,·,·
O=C(NC1CCCCCCC1)c1nnn2c1COC(c1ccc(F)cc1)C2 (stereo unspecified),i,1,·
CCC[C@H]1CN(CCCOc2ccc(C(N)=O)cc2)C[C@@H]1NC(C)=O,i,6,·
O=C(CN1CCN(c2ccc(C(F)(F)F)cn2)CC1)NC1CC1,i,·,·
CCC(CC)NC(=O)c1ccc2nccn2c1,·,29,·
CCN1C(=O)C2(c3ccccc31)N1CC3(C)CN2CC(CC)(C1)C3=O (stereo unspecified),i,·,·
SMILES,KDM5B inhibitor,IP6K1 inh,IP6K1 inh cnf
CCOc1ccccc1CNC(=O)c1cc(C)nc2c(C)cccc12,i,·,·
COc1cccc(-c2cn3cc(C(=O)NCC4CCCCC4)nc3s2)c1,·,14,·
Cn1c(=O)c2c(ncn2CC(=O)NC2(C)CCS(=O)(=O)C2)n(C)c1=O (stereo unspecified),i,·,·
COc1ccc(OC)c(CNS(=O)(=O)c2cc(-c3onc(C)c3C)ccc2C)c1,i,-46*,33%
O=C(c1ccccc1Cl)N1CCCN(c2ccc3nnc(-c4ccccc4)n3n2)CC1,·,7,·
CCC(=O)OCCCNc1nc(-c2ccc(Cl)cc2)nc2ccccc12,?,-25*,?
Cc1nn(-c2ccccc2)c2c1C(C1CC1)N(C1CCCN(C(=O)c3ccc(F)cc3)C1)C2=O (stereo unspecified),·,-3,·
Cn1ncc2c(C(=O)NCCc3ccccn3)cc(-c3ccc(F)cc3)nc21,·,11,·
CCc1ccccc1Nc1nc(N)c(C(=O)c2ccc(C)cc2)s1,i,·,·
CS(=O)(=O)N1CCC(C2CCN(Cc3ccc(Br)o3)C2)CC1 (stereo unspecified),i,24,·
O=C(CCc1nc(Cc2ccccc2)no1)N1CCSCC1,i,·,·
CNC(=S)N/N=C/c1c(F)cccc1F,i,·,·
O=C(NCc1cccs1)c1nc(-c2cccc(C(F)(F)F)c2)c2ccccn12,i,-5,·
Cc1ccc2c(c1)N(C(=O)N1CCC(C(=O)NCCC3=CCCCC3)CC1)CC(C)O2 (stereo unspecified),i,-39*,-11%
COc1ccc(CC(=O)NC2CCCN(c3ccc4nnc(C)n4n3)C2)cc1 (stereo unspecified),·,-8,·
Cc1cc(C(=O)NC2CC(c3nnc(CN(C)C)n3C)C2)c2c(C)noc2n1 (stereo unspecified),i,-29*,-7%
O=C(Nc1cccc(C(F)(F)F)c1)c1nc2c(o1)CCN(CC1CC1)CC2,?,-5,·
c1ccc(-c2ccnc(NCCOc3cccc4cccnc34)n2)nc1,20µM*,-31*,-14%
CCC(CC)C(=O)NC1CC(=O)N(c2ccc(OC)c(OC)c2)C1 (stereo unspecified),i,·,·
Cc1cccc(NC(=O)Nc2ccc(C)n(CC(=O)Nc3ccc(C)c(C)c3)c2=O)c1,i,4,·
O=C(NCc1ccc(Cl)cc1)c1noc(-c2ccc3c(c2)OCO3)n1,?,-3,·
CC(C)(C)c1ccc(CSC2=Nc3ccccc3C3=NC(CC(=O)NCc4cccs4)C(=O)N23)cc1 (stereo unspecified),?,-26*,42%
O=C(NC1CCCCC1)N[C@H]1CCN2C(=O)c3cc(-c4cccs4)ccc3NC(=O)[C@H]12,?,-5,·
CCOc1ccc(CN2CCN(Cc3ccc4c(c3)c3ccccc3n4CC)CC2)cc1,?,-32*,7%
C/C=C/C=C/C=C/C(=O)O[C@@H]1[C@@H](OC)C2=C(C(=O)N(C(C)C(=O)O)C2)[C@@]2(C)CCCC(C)(C)[C@H]12 (stereo partly specified),·,11,-6%[18.9 µM]
SMILES,KDM5B inhibitor,IP6K1 inh,IP6K1 inh cnf
CCOC(=O)CN1C(=O)S/C(=C/c2cn(C)c3ccccc23)C1=O,i,·,·
CN(Cc1ccc2nsnc2c1)Cc1cc2n(n1)CCCNC2,?,-25*,-7%
COc1c(Cl)cc(C(N)=O)cc1Cl,i,·,·
O=c1cc(C2=CCOCC2)oc2c(-c3cccc4[nH]ccc34)nccc12,?,-25*,?
CCOC(=O)C1CCN(C(=O)Cn2nc(C)n3c(cc4cc(C)ccc43)c2=O)CC1,?,-35*,-25%
COc1ccc(-n2cc(-c3ccnc(N(C)Cc4cnccn4)n3)cn2)cc1,?,61,·
COCC(=O)N1C[C@H](NC(=O)C(=O)c2cccn2C)[C@@H](C2CC2)C1,i,1,·
COCCNC(=O)CCCN1C(=O)COc2ccc(C(=O)COc3c(C)ccc(C)c3C)cc21,i,0,·
COc1ccc(-c2noc(-c3ncn4c3COC(c3ccc(F)cc3)C4)n2)c(OC)c1 (stereo unspecified),?,9,·
CCOC(=O)c1ccc(NC(=O)c2c(NCc3cc(OC)c(OC)cc3OC)sc3c2CCCC3)cc1,?,-13,·
Cc1ccc(F)c(C(=O)N[C@H](Cc2ccccc2)C2CC(O)C2)c1Cl (stereo partly specified),i,-34*,-11%
COc1ccc(-c2ccc(C(=O)N3CCCC3)c(Cl)c2)nn1,·,-69*,?
NC(=O)NCC(=O)N1CCc2onc(-c3cccc4ccccc34)c2C1,?,7,·
Cc1cccc(N2CCN(S(=O)(=O)c3csc(C(N)=O)c3)CC2)c1C,i,-42*,7.3µM*
COc1cccc(OC)c1C(=O)OCC(=O)c1ccc(Cl)cc1Cl,i,·,·
COc1ccc(OCC2(C)COc3ccc(C(=O)NCc4cccnc4)cc3N2)cc1 (stereo unspecified),?,3,·
Cc1ccc(-n2nc(CO)c(C(=O)NCCCc3ccccc3)n2)cc1,?,17,·
Cc1nc(-c2ccc(Cl)cc2Cl)sc1C(=O)N1CCC(C(=O)O)CC1,i,·,·
